The values that follow come from PubChem BioAssay (EPA / NIEHS).

Assay [1] can be described thus: ATG_CRE_CIS: Attagene CIS-FACTORIAL HepG2 Assay for human cAMP Responsive Element (CRE) binding protein 3 (AID 2282926). As to conditions: HepG2 CRE cis-reporter, Attagene multiplexed mRNA; actives raise or lower the signal. In outline: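 HepG2 cells transiently transfected with cis-element-driven multiple reporter transcription units; CRE reporter mRNA measured 24 h after dosing by RT-PCR, 6-FAM labelling, HpaI digestion and capillary electrophoresis. Bidirectional fit versus DMSO baseline.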

Assay [2] addresses CCAAT/enhancer-binding protein beta (Homo sapiens) (UniProt P17676). Briefly: ATG_C_EBP_CIS: Attagene CIS-FACTORIAL HepG2 Assay for human CCAAT/Enhancer Binding Protein (C/EBP) beta (AID 2282927). As to conditions: HepG2 Attagene cis-factorial transcription factor reporter; actives raise or lower the signal. In outline: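 Transiently transfected HepG2 (MRTU library, endogenous TF-driven promoters); 24 h dosing; total RNA → oligo(dT) RT → PCR → 6-FAM primer extension → HpaI digest → CE; fit bidirectionally vs DMSO.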

Assay [3] can be described thus: ATG_CMV_CIS: Attagene CIS-FACTORIAL HepG2 Assay for human CMV (Internal Marker) (AID 2282928).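 Note: endpoint acts as a background internal control marker rather than a target.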 As to conditions: HepG2 CMV promoter reporter, transcription factor profiling; actives raise or lower the signal. A digest of the protocol:
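After transient transfection of HepG2 with reporter transcription units driven by cis-regulatory promoters, cells receive test chemical for 24 h. Labeled reporter amplicons, digested with HpaI, are sized and quantified by capillary electrophoresis against DMSO.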

Assay [4] can be described thus: ATG_DR4_LXR_CIS: Attagene CIS-FACTORIAL HepG2 Assay for human Liver X Receptor (LXR), DR4 submotif (AID 2282929). As to conditions: HepG2 Attagene DR4 cis-reporter, mRNA transcription; actives raise or lower the signal. A digest of the protocol:
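Measures endogenous transcription factor activity via a DR4-driven reporter transcript in human HepG2 cells. Compounds incubated 24 h; mRNA quantified by RT-PCR and capillary electrophoresis, analysed as gain or loss of signal versus DMSO.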

Assay [5] can be described thus: ATG_AP_1_CIS: Attagene CIS-FACTORIAL HepG2 Assay for human Activator Protein 1 (AP-1) (AID 2282931). As to conditions: HepG2 Attagene cis-factorial AP-1 reporter mRNA; actives raise or lower the signal. A digest of the protocol: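 Bidirectional concentration-response fitting against DMSO controls. Underlying signal: reporter mRNA from cis-promoter constructs in transiently transfected HepG2, measured after 24 h by RT-PCR and capillary electrophoresis.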

The nature of assay [6]: ATG_AP_2_CIS: Attagene CIS-FACTORIAL HepG2 Assay for human Activator Protein 2 (AP-2) (AID 2282932). As to conditions: HepG2 AP-2 cis-reporter, Attagene transcription factor profiling; actives raise or lower the signal. A digest of the protocol:
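Multiplexed mRNA reporter assay in HepG2: cis-regulated units report endogenous factor activity after 24 h treatment. Fluorescence from capillary electrophoresis of RT-PCR products gives the signal, with DMSO as baseline.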

Assay [7] can be described thus: ATG_BRE_CIS: Attagene CIS-FACTORIAL HepG2 Assay for human Bone Morphogenetic Protein (BMP) Response Element (BRE) (AID 2282933). As to conditions: HepG2 BMP response element reporter, Attagene transcription factor profiling; actives raise or lower the signal. A digest of the protocol: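 After a 24 h chemical treatment, transiently transfected HepG2 cells were lysed for RNA; reporter transcripts were quantified by fluorescent RT-PCR and capillary electrophoresis, normalised to DMSO.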

In assay [8] the target is Transcription factor E2F1 (Homo sapiens) (UniProt Q01094). Briefly: ATG_E2F_CIS: Attagene CIS-FACTORIAL HepG2 Assay for human E2F Transcription Factor 1 (AID 2282935). As to conditions: HepG2 Attagene cis-reporter, E2F reporter RNA transcripts; actives raise or lower the signal. In outline:
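Measures reporter transcript levels via RT-PCR with capillary electrophoresis detection in HepG2 cells harboring cis-regulated reporter units; 24 h post-dose; bidirectional curve fitting with DMSO as baseline.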

The nature of assay [9]: ATG_E_Box_CIS: Attagene CIS-FACTORIAL HepG2 Assay for human Enhancer Box (E-box) (AID 2282936). As to conditions: HepG2 E-box cis-reporter transcription, actives raise or lower the signal. In outline:
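First, HepG2 cells receive multiple cis-regulated reporter constructs by transient transfection. Next, chemicals are applied for 24 h. Finally, reporter mRNA is quantified via RT-PCR and capillary electrophoresis, with DMSO as baseline.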

The nature of assay [10]: ATG_M_61_CIS: Attagene CIS-FACTORIAL HepG2 Assay for M61 Transcription Factor (Internal Marker) (AID 2282937). As to conditions: HepG2 Attagene CIS-FACTORIAL M61 internal marker reporter; actives raise or lower the signal. A digest of the protocol: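 Fluorescence from labelled cDNA fragments, separated by capillary electrophoresis, quantifies reporter induction. HepG2 cells bearing transiently transfected cis-promoter MRTUs were incubated with test chemical for 24 h; DMSO defined baseline for gain/loss fitting.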

Assay [11] is described as follows: ATG_EGR_CIS: Attagene CIS-FACTORIAL HepG2 Assay for human Early Growth Response 1 (EGR1) (AID 2282938). As to conditions: HepG2 Attagene CIS-FACTORIAL EGR reporter mRNA; actives raise or lower the signal. In outline:
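Cell-based multiplex transcription assay: HepG2 carrying transfected cis-element reporter units, 24 h chemical treatment. Fluorescence from capillary electrophoresis of RT-PCR products gives mRNA levels; fitting is bidirectional relative to DMSO.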

Assay [12] can be described thus: ATG_M_19_CIS: Attagene CIS-FACTORIAL HepG2 Assay for M19 Transcription Factor (Internal Marker) (AID 2282939). As to conditions: HepG2 Attagene CIS-FACTORIAL M19 internal marker reporter; actives raise or lower the signal. In outline:
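In this multiplexed cell assay, transiently transfected HepG2 reporter units report endogenous transcription-factor activity; after 24 hours of treatment, labelled reporter cDNA fragments are quantified by capillary electrophoresis and fitted bidirectionally against DMSO.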

Assay [13] can be described thus: ATG_Ets_CIS: Attagene CIS-FACTORIAL HepG2 Assay for human Erythroblast Transformation Specific (ETS) (AID 2282941). As to conditions: HepG2 ETS cis-reporter transcription, actives raise or lower the signal. A digest of the protocol: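 Human HepG2 hepatoma cells were transiently transfected with promoter-driven reporter constructs and treated for 24 hours. Reporter transcripts were quantified by RT-PCR with fluorescent primer extension; bidirectional curve fitting used DMSO as reference.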

Assay [14] addresses Hepatocyte nuclear factor 3-beta (Homo sapiens) (UniProt Q9Y261). Briefly: ATG_FoxA2_CIS: Attagene CIS-FACTORIAL HepG2 Assay for human Forkhead box A2 (FOXA2) (AID 2282942). As to conditions: HepG2 cis-reporter transcription factor activity, 24 h; actives raise or lower the signal. In outline:
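In transiently transfected human HepG2 cells, promoter-driven reporter mRNA levels after 24 h chemical exposure are determined via RT-PCR with capillary electrophoresis. DMSO serves as baseline for bidirectional fitting.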

Assay [15] in a line: ATG_FoxO_CIS: Attagene CIS-FACTORIAL HepG2 Assay for human Forkhead box O (FoxO) (AID 2282943). As to conditions: HepG2 Attagene cis-reporter, FoxO element, mRNA; actives raise or lower the signal. In outline: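 Read-out: fluorescence of 6-FAM-labelled reporter cDNA fragments resolved by capillary electrophoresis. Transiently transfected HepG2 cells were dosed for 24 h; activity fitted in both directions relative to DMSO controls.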

A short description of assay [16]: ATG_GATA_CIS: Attagene CIS-FACTORIAL HepG2 Assay for human GATA Binding Protein (AID 2282944). As to conditions: HepG2 GATA cis-element reporter, Attagene multiplex mRNA; actives raise or lower the signal. In outline: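 Measures endogenous transcription factor-driven reporter mRNA in HepG2 cells transiently carrying cis-regulated constructs. 24 h dosing; RNA via oligo(dT) reverse transcription, PCR, HpaI digestion, capillary electrophoresis; fitted relative to DMSO.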

The nature of assay [17]: ATG_GLI_CIS: Attagene CIS-FACTORIAL HepG2 Assay for human Zinc Finger Protein GLI1 (AID 2282945). As to conditions: HepG2, Attagene cis-factorial reporter mRNA, GLI element; actives raise or lower the signal. A digest of the protocol:
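Transiently transfected HepG2 cells report endogenous transcription factor activity via cis-element-driven reporter units. After 24 h compound exposure, reporter mRNA was measured by RT-PCR with capillary electrophoresis; bidirectional fitting against DMSO baseline.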

In assay [18] the target is Bile acid receptor (Homo sapiens) (UniProt Q96RI1). Briefly: ATG_IR1_CIS: Attagene CIS-FACTORIAL HepG2 Assay for human Nuclear Receptor Subfamily 1 Group H Member 4 (NR1H4), IR1 submotif (AID 2282946). As to conditions: IR1 reporter transcription, actives raise or lower the signal. In outline:
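HepG2 cells transiently transfected with multiple cis-promoter-driven reporter units to measure endogenous transcription factor activity; 24 h exposure. Reporter mRNA read by RT-PCR, FAM labelling, HpaI digestion and capillary electrophoresis. Bidirectional fit versus DMSO.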

Assay [19] in a line: ATG_ERE_CIS: Attagene CIS-FACTORIAL HepG2 Assay for Estrogen Response Element (ERE) (AID 2282940). As to conditions: HepG2 ERE cis-reporter, Attagene RNA transcript; actives raise or lower the signal. In outline: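 Measuring endogenous transcription factor output, the assay doses transfected HepG2 cells for 24 hours and quantifies reporter transcripts by fluorescent RT-PCR and capillary electrophoresis, with DMSO as baseline.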

In assay [20] the target is Aryl hydrocarbon receptor (Homo sapiens) (UniProt P35869). The assay can be described thus: ATG_Ahr_CIS: Attagene CIS-FACTORIAL HepG2 Assay for human Aryl Hydrocarbon Receptor (Ahr) (AID 2282930). As to conditions: HepG2 AhR cis-factorial reporter transcription; actives raise or lower the signal. In outline: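 Read-out: reporter mRNA quantified by RT-PCR with fluorescent primer extension and capillary electrophoresis. Human HepG2 liver cells carried transfected cis-promoter reporter units and were exposed to chemical for 24 h; gain or loss fitted relative to DMSO.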
Aryl hydrocarbon receptor (Homo sapiens), sequence (P35869 whole entry, looked up): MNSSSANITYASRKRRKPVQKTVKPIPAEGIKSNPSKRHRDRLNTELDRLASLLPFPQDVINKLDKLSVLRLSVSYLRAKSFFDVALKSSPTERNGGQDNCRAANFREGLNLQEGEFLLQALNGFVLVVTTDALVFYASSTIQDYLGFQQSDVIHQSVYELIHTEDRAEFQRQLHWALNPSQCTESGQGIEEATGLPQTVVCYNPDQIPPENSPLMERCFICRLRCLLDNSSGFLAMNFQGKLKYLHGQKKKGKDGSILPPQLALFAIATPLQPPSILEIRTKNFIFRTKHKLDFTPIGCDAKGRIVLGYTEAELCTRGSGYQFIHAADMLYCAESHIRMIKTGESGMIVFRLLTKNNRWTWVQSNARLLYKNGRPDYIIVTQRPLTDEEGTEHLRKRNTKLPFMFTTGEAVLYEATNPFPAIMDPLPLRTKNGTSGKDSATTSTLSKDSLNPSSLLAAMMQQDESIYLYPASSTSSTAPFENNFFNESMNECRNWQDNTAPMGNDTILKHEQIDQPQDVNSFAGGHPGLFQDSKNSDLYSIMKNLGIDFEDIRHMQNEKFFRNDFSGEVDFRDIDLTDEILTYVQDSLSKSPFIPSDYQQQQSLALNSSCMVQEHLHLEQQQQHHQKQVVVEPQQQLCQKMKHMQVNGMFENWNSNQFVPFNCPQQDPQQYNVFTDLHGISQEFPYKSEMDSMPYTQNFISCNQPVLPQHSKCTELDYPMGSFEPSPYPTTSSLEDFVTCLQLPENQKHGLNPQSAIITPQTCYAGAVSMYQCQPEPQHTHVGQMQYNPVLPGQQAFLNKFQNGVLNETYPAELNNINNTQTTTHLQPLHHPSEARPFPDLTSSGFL

The source made the active and inactive calls. Rule for the calls: active = hit-call score of the fitted dose curve at least 0.9, where 1 is the maximum; inactive = score below 0.9.

Bile acid receptor (Homo sapiens), sequence (Q96RI1 whole entry, looked up): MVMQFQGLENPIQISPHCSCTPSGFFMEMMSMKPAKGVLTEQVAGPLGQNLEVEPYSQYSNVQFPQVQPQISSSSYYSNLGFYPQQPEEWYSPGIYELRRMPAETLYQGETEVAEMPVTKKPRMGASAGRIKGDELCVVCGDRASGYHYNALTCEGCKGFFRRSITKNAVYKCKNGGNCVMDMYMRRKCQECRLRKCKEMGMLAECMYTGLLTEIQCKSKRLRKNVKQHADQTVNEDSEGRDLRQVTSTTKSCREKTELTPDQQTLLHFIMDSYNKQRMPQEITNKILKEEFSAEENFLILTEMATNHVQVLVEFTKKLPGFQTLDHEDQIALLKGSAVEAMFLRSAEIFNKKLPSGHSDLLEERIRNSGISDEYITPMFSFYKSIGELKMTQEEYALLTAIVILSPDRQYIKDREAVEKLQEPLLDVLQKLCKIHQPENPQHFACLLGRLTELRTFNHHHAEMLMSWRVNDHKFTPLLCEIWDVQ
Transcription factor E2F1 (Homo sapiens), sequence (Q01094 whole entry, looked up): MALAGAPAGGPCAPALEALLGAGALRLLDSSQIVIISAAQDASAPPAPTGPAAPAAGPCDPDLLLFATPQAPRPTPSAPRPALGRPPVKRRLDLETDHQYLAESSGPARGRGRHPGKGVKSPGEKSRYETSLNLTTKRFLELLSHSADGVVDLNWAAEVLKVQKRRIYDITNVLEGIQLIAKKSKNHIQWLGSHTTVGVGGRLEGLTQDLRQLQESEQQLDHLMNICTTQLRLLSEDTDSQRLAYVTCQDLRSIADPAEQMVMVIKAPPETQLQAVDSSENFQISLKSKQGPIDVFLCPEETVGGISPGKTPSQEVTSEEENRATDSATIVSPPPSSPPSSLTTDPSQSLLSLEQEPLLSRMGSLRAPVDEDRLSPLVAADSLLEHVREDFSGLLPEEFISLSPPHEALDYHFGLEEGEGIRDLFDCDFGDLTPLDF
Hepatocyte nuclear factor 3-beta (Homo sapiens), sequence (Q9Y261 whole entry, looked up): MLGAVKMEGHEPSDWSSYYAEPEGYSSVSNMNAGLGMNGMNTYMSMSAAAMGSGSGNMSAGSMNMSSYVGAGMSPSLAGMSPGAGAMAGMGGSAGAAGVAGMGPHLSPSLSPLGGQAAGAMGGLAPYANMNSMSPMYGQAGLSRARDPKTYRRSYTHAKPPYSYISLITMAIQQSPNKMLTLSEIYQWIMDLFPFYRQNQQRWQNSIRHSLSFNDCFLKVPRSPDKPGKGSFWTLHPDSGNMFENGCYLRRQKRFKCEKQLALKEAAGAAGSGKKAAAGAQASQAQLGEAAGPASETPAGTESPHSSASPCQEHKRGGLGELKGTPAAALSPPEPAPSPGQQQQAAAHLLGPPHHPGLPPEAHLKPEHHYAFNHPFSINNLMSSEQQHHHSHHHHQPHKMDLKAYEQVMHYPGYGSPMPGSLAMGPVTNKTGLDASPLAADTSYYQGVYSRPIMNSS
CCAAT/enhancer-binding protein beta (Homo sapiens), sequence (P17676 whole entry, looked up): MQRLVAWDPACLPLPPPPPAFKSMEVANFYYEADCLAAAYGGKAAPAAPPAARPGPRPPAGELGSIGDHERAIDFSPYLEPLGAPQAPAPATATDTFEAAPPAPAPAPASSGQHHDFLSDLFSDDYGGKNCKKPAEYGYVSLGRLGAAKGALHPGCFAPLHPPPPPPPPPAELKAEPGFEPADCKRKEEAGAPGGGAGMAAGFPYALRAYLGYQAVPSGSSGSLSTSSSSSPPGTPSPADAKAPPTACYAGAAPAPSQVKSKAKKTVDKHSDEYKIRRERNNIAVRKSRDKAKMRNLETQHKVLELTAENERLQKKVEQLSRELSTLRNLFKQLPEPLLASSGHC

`CC(C)(C)c1ccccc1`: the result in [1], in assay [2], in assay [3], in assay [4], in [5] and in assay [6] was inactive. For the same compound, the compound was called inactive in [7], in assay [8], in [9], in assay [10], in assay [11] and in assay [12]. Besides, the compound was called inactive in assay [13], in assay [14], in [15], in [16] and in assay [17].

Take `CCCCC(CC)COC(=O)CCCCCCCC(=O)OCC(CC)CCCC` (configuration not stated): the outcome in assay [1], in assay [2], in assay [3], in [4], in [5] and in [6] was inactive. Also, the call in assay [7], in assay [8], in assay [9], in assay [10], in assay [11] and in assay [12] was inactive. The result in [13], in assay [14], in assay [15], in [16], in assay [17] and in assay [18] was inactive.

As for `Cc1cc(Cc2ccc(N)c(C)c2)ccc1N`, the call in [1], in [2], in [3], in [4], in [5] and in assay [6] was inactive. In addition, the result in [7], in assay [8], in [9], in assay [10], in assay [11] and in assay [12] was inactive. The outcome in [13], in [14], in assay [15], in [16], in assay [17] and in [18] was inactive.

As to `O=[Si]=O`, the compound was classed as inactive in assay [1], in assay [2], in assay [3], in assay [4], in [5] and in [6]. The result in assay [7], in assay [8], in [9], in assay [10], in assay [11] and in [12] was inactive. Moreover, the result in [19], in assay [13], in assay [14], in [15], in [16] and in assay [17] was inactive.

Regarding `Nc1nc(Cl)nc2c1ncn2[C@H]1C[C@H](O)[C@@H](CO)O1`, the compound was called inactive in assay [1], in assay [2], in assay [4], in assay [20], in [5] and in assay [6]. For the same compound, the result in assay [7], in assay [8], in assay [10], in assay [11], in assay [12] and in [13] was inactive. Also, the result in [14], in assay [15], in assay [16], in [17] and in assay [18] was inactive. Also, the AC50 in [3] was 23.7 µM (active); in assay [9], 11.4 µM (active).

Regarding `Cc1cc(SC2=C(O)C[C@@](CCc3ccc(N)cc3)(C(C)C)OC2=O)c(C(C)(C)C)cc1CO`, the outcome in [1], in [2], in assay [3], in [4], in assay [20] and in [5] was inactive. Besides, the call in assay [6], in assay [7], in assay [8], in [9], in assay [10] and in assay [11] was inactive. Moreover, the outcome in [12], in assay [13], in assay [14], in assay [15], in [16] and in assay [17] was inactive. The compound was called inactive in assay [18].

Regarding `CC(C)c1cccc(C(C)C)c1NC(=O)NS(=O)(=O)c1cc(C(C)(C)O)co1`, the result in assay [1], in [2], in assay [3], in assay [4], in [5] and in [6] was inactive. Moreover, the compound was called inactive in assay [7], in [8], in assay [9], in assay [10], in [11] and in [12]. In addition, the compound was called inactive in assay [13], in assay [14], in assay [15], in [16], in assay [17] and in [18].
